# Assay results as given in PubChem BioAssay (NCATS).
# Records with an inconclusive call do not appear. Values without a mark were called inactive. The source made the active and inactive calls. Calls follow the shape of the dose curve; as a rule, active = well fitted cell-killing curve with a large enough effect; inconclusive = small, poorly fitted or top-dose-only effect, or effect the other way; inactive = no such curve, though single readings can be large or run the other way.
# Experiment: qHTS of pediatric cancer cell lines to identify multiple opportunities for drug repurposing: Confirmatory screen for NB-EBc1 cells (AID 1347115);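 also: cells exposed to compound for 48 h before the viability read; nearly all actives have a fitted effect of over 45% in size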
# Conditions: NB-EBc1 neuroblastoma cells, viability (cytotoxicity); series mostly up to 45.9 µM; activity change, negative = cytotoxic: at the top concentration
# From the text: Drug repurposing or repositioning has been offered as a strategy for drug development in oncology programs. This approach has special potential for childhood cancers and other rare or orphan diseases, where the expected return on new drug development has been a disincentive to pharmaceuticals.
# In this project we exploit the poly-pharmacology of drugs to discover new indications via phenotypic screening of a panel of 19 well-characterized cell lines derived from solid tumors seen in children and adolescents. The goal is to identify approved drugs with previously unrecognized anticancer properties that has the potential to reveal new mechanisms and biological processes involved in carcinogenesis or drug resistance. We employed a titration-based paradigm (quantitative high-throughput screening or qHTS), where all compounds were tested at multiple concentrations for their effect on cell viability. Concentration-response curves (CRCs) were derived directly from the primary screen, and both potency and efficacy values were used to identify compounds with robust bioactivity profiles. We screened the NIH Chemical Genomics Center (NCGC) Pharmaceutical Collection (NPC) and Mechanism Interrogation Plate (MIPE) small molecule collections of approved and investigational compounds against these cell lines; and measured metabolically active cells after 48 hours of compound treatment as a proxy for cell viability.
# Assay Submitter: Nathalia J. Martinez, National Center for Advancing Translational Sciences, National Institutes of Health, Rockville, MD, USA; email: natalia.martinez@nih.gov
# [1] Shen, M et al. Quantitative high-throughput phenotypic screening of pediatric cancer cell lines identifies multiple opportunities for drug repurposing. Oncotarget 2017 Dec 19;9(4):4758-4772. PMID 29435139.
# The cells were obtained from University of North Carolina (UNC), Pediatric Preclinical Testing Program (PPT), and Coriell Institute (CI).
# qHTS cell viability assay:
# Cells were assayed in growth media at a density of 500-1,000 cells/well. Five microliters of cells were dispensed into 1,536-well, white, solid-bottom, TC-treated plates (Greiner Bio One) using a multidrop dispenser and incubated at 37 degrees C, 5% CO2, under a humidified atmosphere for 5 hours. Twenty-three nanoliters of compounds and controls (neutral control DMSO or positive control bortezomib at final concentration of 2.3 µM) were subsequently transferred by Kalypsys pintool. For primary screens, the MIPE collection was tested at 11-point dilutions (final concentrations range from 0.78 nM to 46 µM) and the NPC collection at 8-point dilutions (final concentrations range from 0.59 nM to 46 µM). Compounds tested in follow-up screens were assayed at 11-point dilutions. Cells were incubated for 48 hours, followed by addition of 3 µL of CellTiter-Glo (Promega). After a 15 min incubation at room temperature, samples were analyzed for luminescence intensity using a ViewLux High-throughput CCD imager equipped with clear filters.
# % is scaled to controls: 0 for no effect and ±100 for the full control effect; potency is read from the fitted curve at half-maximal effect.
SMILES,Potency,"activity change, negative = cytotoxic"
CC[C@@]1(O)C(=O)OCc2c1cc1n(c2=O)Cc2cc3ccccc3nc2-1,0.0657 µM (active),
COc1cc([C@@H]2c3cc4c(cc3[C@@H](O)C3COC(=O)C32)OCO4)cc(OC)c1O (some centres undefined),3.69 µM (active),
O=c1[nH]c2ccc(Cl)cc2c(N[C@@H]2CN3CCC2CC3)c1-c1nc2ccccc2[nH]1,0.522 µM (active),
C[C@@H]1O[C@@H](O[C@@H]2C=C3CC[C@@H]4[C@@H](CC[C@]5(C)[C@H](c6ccc(=O)oc6)CC[C@@]45O)[C@@]3(C)CC2)[C@H](O)[C@H](O)[C@H]1O,0.0261 µM (active),
O=C1C(I)=CC(=C(c2cc(I)c(O)c(I)c2)c2ccccc2C(=O)O)C=C1I,,-17.6%
CCCCCC[C@H]1C(=O)O[C@H](C)[C@H](NC(=O)c2cccc(NC=O)c2O)C(=O)O[C@@H](C)[C@@H]1OC(=O)CC(C)C,0.0147 µM (active),
CC(C)(C)C(O)C(Oc1ccc(Cl)cc1)n1cncn1 (centres undefined),,10.8% [at 95.5 µM]
C[C@]12Cc3cn[nH]c3C[C@@H]1CC[C@@H]1[C@H]2CC[C@@]2(C)[C@H]1CC[C@]2(C)O,,-26.6%
CC[C@H]1C=CC=CC[C@@H](C)[C@H](O)[C@@](C)(O)C(=O)[C@@H](C)[C@H](O)[C@@H](C)C(=O)[C@@H](C)[C@H](O)[C@@H](C)C=CC(=O)O[C@@H]2[C@@H](C)[C@H](CC1)O[C@]1(CC[C@H](C)[C@H](C[C@@H](C)O)O1)[C@H]2C,0.208 µM (active),
C[C@H]1CCCC=CC2C[C@H](O)C[C@@H]2[C@H](O)C=CC(=O)O1 (some centres undefined),0.117 µM (active),
CC(C)(O)C=CC(=O)[C@](C)(O)[C@H]1[C@H](O)C[C@]2(C)[C@@H]3CC=C4[C@@H](C=C(O)C(=O)C4(C)C)[C@]3(C)C(=O)C[C@@]12C,3.29 µM (active),
Cc1c(C(=O)Nc2cccc(C(F)(F)F)c2)cc(-c2ccccc2)n1CCCN1CCOCC1,42.7 µM (active),
CCCN1CCO[C@@H]2c3cc(O)ccc3OC[C@@H]21,,-1.23%
O=C(O)CCCOc1ccc(Cl)cc1Cl,19.4 µM (active),
CC=C(C)C(=O)O[C@H]1C(C)=C2[C@@H]3OC(=O)[C@@](C)(O)[C@@]3(O)[C@@H](OC(=O)CCC)C[C@](C)(OC(C)=O)[C@@H]2[C@@H]1OC(=O)CCCCCCC,,0.196%
CCC(=O)OC1CCC2C3CCC4=CC(=O)CC[C@@]4(C)C3CC[C@]12C (some centres undefined),,-5.39%
O=C(O)COc1nc(Cl)c(Cl)cc1Cl,,-1.36% [at 95.5 µM]
CC(C)N[C@@H]1CCn2c(=O)[nH]c3cccc(c32)[C@@H]1O,,-12.3%
O=C(N[C@H]1CN2CCC1CC2)c1ccc(Cl)cc1,,-4.7%
C[C@@H]1CC[C@@]2(OC1)O[C@H]1C[C@H]3[C@@H]4CC=C5C[C@@H](O[C@@H]6O[C@H](CO)[C@@H](O[C@@H]7O[C@@H](C)[C@H](O)[C@@H](O)[C@@H]7O)[C@H](O)[C@@H]6O[C@@H]6O[C@@H](C)[C@H](O)[C@@H](O)[C@@H]6O)CC[C@]5(C)[C@@H]4CC[C@]3(C)[C@@H]1[C@H]2C,16.5 µM (active),
CS(=O)(=O)c1ccc(C(=O)C2C(=O)CCCC2=O)c([N+](=O)[O-])c1,,-9.65% [at 95.5 µM]
Cc1ccccc1-n1c(Cn2cnc3c(N)ncnc32)nc2cccc(C)c2c1=O,,4.2%
CC(=O)[O][Hg][c]1ccccc1,5.85 µM (active),
CC1=C(O)C(=O)C=C2C1=CC=C1[C@@]2(C)CC[C@@]2(C)[C@@H]3C[C@](C)(C(=O)O)CC[C@]3(C)CC[C@]12C,2.61 µM (active),
